Consider 39 compounds from PubChem BioAssay.

A number with no mark means an inactive call. How the calls were made is not given here.

Sequence of Pantothenate synthetase (Mycobacterium tuberculosis (strain ATCC 25618 / H37Rv)) (P9WIL5 whole entry, looked up): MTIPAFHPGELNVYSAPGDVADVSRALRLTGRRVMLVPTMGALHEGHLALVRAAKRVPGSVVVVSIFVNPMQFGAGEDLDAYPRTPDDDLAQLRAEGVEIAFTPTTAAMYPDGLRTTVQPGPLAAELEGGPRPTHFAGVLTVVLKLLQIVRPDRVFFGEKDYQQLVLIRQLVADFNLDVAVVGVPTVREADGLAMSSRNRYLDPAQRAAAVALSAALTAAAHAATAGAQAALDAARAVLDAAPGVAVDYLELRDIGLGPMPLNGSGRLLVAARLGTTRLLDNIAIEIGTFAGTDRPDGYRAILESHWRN

The assay concerns the target Pantothenate synthetase (Mycobacterium tuberculosis (strain ATCC 25618 / H37Rv)) (UniProt P9WIL5). Briefly: Recombinant Mtb pantothenate synthetase (PanC) inhibitors, coupled enzyme, confirmatory (AID 375).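 Further: 0% = full reaction with vehicle and 100% = no enzyme background.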 The note with it: coupled enzyme assay; at 10 µM, stronger effect = higher value.
The inhibition is how much of the control response was suppressed. Consider `Cc1ccc(C(=O)C2COC(=O)C2)cc1` (centres undefined), for which the inhibition is 0%.
Turning to `CCCCOn1c(C)c(C(=O)OCC)c2c3nonc3ccc21`, the inhibition was 0%.
With `CN1CCN(C2=C(Cl)C(=O)N(c3cccc(Cl)c3)C2=O)CC1` the figure was 3%; with `C=CCSc1nnc2n(CCc3ccccc3)c(=O)c3c4c(sc3n12)COC(C)(C)C4`, 0%; with `Cc1ccc(NC(=O)C2CCCN(S(=O)(=O)c3cnc[nH]3)C2)c(Br)c1` (centres undefined), 0%.
As to `Cc1ccc2c(C)nc(NC3=NCN(C(C)C)CN3)nc2c1`, the inhibition is 0%.
With `O=C(c1ccccc1)c1coc2ccc(O)c(CN3CCOCC3)c12`, the inhibition is 4%.
For the compound `Cc1cc(C)cc(NS(=O)(=O)c2ccc3[nH]c(=O)[nH]c3c2)c1`, the inhibition was 0%.
With `COCCn1c(SCC(=O)Nc2cccc(OC)c2)nnc1-c1ccc(Cl)cc1` the figure was 3%; with `CCOc1ccc(S(=O)(=O)n2c(C)nc3ccccc32)cc1`, 0%; with `O=C(CNCC1CCCO1)Nc1ccccc1-n1cccc1` (centres undefined), 2%.
The figure for `CCc1nnc(NC(=O)CSc2nnc(CSc3nc(C)cc(C)n3)n2CC)s1` is 1%.
With `O=C(Cn1[nH]c(=O)c2ccccc2c1=O)OCC(=O)N1CCCc2ccccc21` the figure was 5%; with `CC(=O)OCC(=O)[C@@]1(OC(C)=O)[C@@H](C)C[C@H]2[C@@H]3C[C@H](F)C4=CC(=O)C=C[C@]4(C)[C@@]3(F)[C@@H](O)C[C@@]21C`, 0%; with `O=C(Nc1ccc(Cl)cc1)N1CCSCC1`, 1%.
With `CC1CCC(C(=O)NC(C(=O)NCCN2CCC(C)CC2)C(C)C)CC1` (centres undefined), the inhibition is 0%.
With `Cc1ccc(-c2ccc(SCC(=O)Nc3nonc3C)nn2)cc1` the figure was 3%; with `CC(=O)c1cccc(NC(=O)NCc2ccco2)c1`, 0%; with `O=C(CCN1C(=O)c2ccccc2C1=O)Nc1ccc(F)cc1`, 0%.
Regarding `COc1ccc(S(=O)(=O)N(C)CC(=O)N2CCCCC2)cc1Cl`, the inhibition was 0%.
Consider `O=C(Nc1nc2ccc(S(=O)(=O)N3CCCC3)cc2s1)C1CCCO1` (centres undefined), for which the inhibition was 0%.
With `COc1cc(C(=O)Nc2nc(-c3cccs3)cs2)cc(OC)c1OC` the figure was 0%.
With `CCn1nnnc1SCC(=O)Nc1nnc(C(C)C)s1` the figure was 3%; with `CC(CN1c2ccccc2Sc2ccccc21)N(C)C` (centres undefined), 0%; with `OC(CN1CCCCC1)Cn1c(C(F)(F)F)nc2ccccc21` (centres undefined), 9%.
The figure for `CC(C)CCn1c(=O)c2ccccc2n2c(CN(C)Cc3ccccc3)nnc12` is 0%.
As to `CN(CC(=O)Nc1ccccc1Cl)C(=O)COC(=O)CNC(=O)c1ccc(Br)o1`, the inhibition was 0%.
With `CCN(CC)C(=O)C1CCN(CC2CC=CCC2)CC1` (centres undefined) the figure was 0%; with `O=C(Nc1ccccc1)N(CCN1CCOCC1)Cc1ccccc1F`, 0%; with `CCCCOC(=O)c1cccc(NC(=O)CC)c1`, 0%.
`CCOC(=O)C1(CC)NC(c2cccc(F)c2)C2C(=O)N(CC)C(=O)C21` (centres undefined): the inhibition was 0%.
In the case of `O=c1oc2ccccc2c2nccnc12`, the inhibition is 0%.
As for `Cn1c(=O)cc(NCCc2ccccc2)[nH]c1=O`, the inhibition was 0%.
For `CCOC(=O)c1ccc(NC(=O)CSCc2ccco2)cc1`, the inhibition is 0%.
For `O=C(O)CCCc1ccccc1`, the inhibition was 0%.
For `O=C1C2CCCN2C(c2ccccc2)N1c1ccc(Cl)cc1` (centres undefined), the inhibition is 1%.
With `Cc1ccc(NC2=NCC(=O)N2c2ccc3c(c2)OCCO3)c(C)c1`, the inhibition was 7%.
As for `O=C(NCC12CC3CC(C1)CC(CNC(=O)N1CCCC1)(C3)C2)N1CCCC1`, the inhibition was 0%.
With `CC(CCc1ccco1)NC(=O)Cn1ncc2c1-c1ccccc1OC2` (centres undefined), the inhibition was 5%.
